Laboratory results published in PubChem BioAssay (NCI).
Compounds without any hit were thinned out: in the full panel of roughly 79,000, 15% have a hit. Activity calls are given as the source filed them. No stated cut-off is given here; in the data, active means growth inhibition above about 70%; inactive means the rest.

Columns and labels:
[1] = NCI Yeast Anticancer Drug Screen. Data for the rad50 strain (AID 155);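 further: 0% = growth of vehicle-only cultures of the same strain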; details: S. cerevisiae rad50 strain growth inhibition, active compounds read high
In short: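 Yeast carrying a defined DNA repair defect were exposed to test compounds, and growth was compared with vehicle-treated controls to give percent inhibition.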

[2] = NCI Yeast Anticancer Drug Screen. Data for the mec2-1 strain (AID 157); details: S. cerevisiae mec2-1 strain, active compounds read high
In short: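 Cells of the genetically defined mec2-1 yeast strain are incubated with test compound. Inhibition of growth is calculated against vehicle-treated controls.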

[3] = NCI Yeast Anticancer Drug Screen. Data for the sgs1 mgt1 strain (AID 161);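 further: 0% = growth of cultures given vehicle only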; details: S. cerevisiae sgs1 mgt1 strain, active compounds read high
In short: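 Inhibition of yeast growth, normalised to vehicle-treated controls, is reported for a strain bearing genetic alterations in DNA damage repair.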

[4] = NCI Yeast Anticancer Drug Screen. Data for the cln2 rad14 strain (AID 165);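 further: 0% = growth equal to vehicle treated cultures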; details: S. cerevisiae cln2 rad14 strain, active compounds read high
In short: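 The screen exposed genetically defined yeast (cln2 rad14) to test compounds and scored growth inhibition relative to vehicle-treated controls.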

[5] = NCI Yeast Anticancer Drug Screen. Data for the bub3 strain (AID 167); details: S. cerevisiae bub3 mutant strain, active compounds read high
In short: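 Compounds were applied to a genetically altered yeast strain carrying a cell-cycle control defect. Growth inhibition was scored against vehicle-treated controls.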

[6] = NCI Yeast Anticancer Drug Screen. Data for the mlh1 rad18 strain (AID 175); details: S. cerevisiae mlh1 rad18 strain growth inhibition, active compounds read high
In short: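 Compound-treated yeast growth, normalised to vehicle controls. Strain bears defined DNA repair mutations.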

[7] = at 5.0 µM (retest, dose inferred, filed as 0.5)
[8] = at 50.0 µM (retest, dose inferred, filed as 5.0)

Measured: growth inhibition

CC(=O)c1cc(I)c(O)c2ncccc12
active: [1]; [7] 96% | [1]; [8] 99% | [1]; at 50.0 µM 90.3% | [2]; [7] 93% | [2]; [8] 99% | [2]; at 50.0 µM 92.5% | [3]; [8] 98% | [3]; at 50.0 µM 93% | [4]; [8] 96% | [4]; at 50.0 µM 88.8% | [5]; [8] 95% | [5]; at 50.0 µM 89.5% | [6]; [7] 100% | [6]; [8] 100% | [6]; at 50.0 µM 87.9%
inactive: [3]; [7] 29% | [4]; [7] 69% | [5]; [7] 28%

O=C1C(Cl)=C(Cl)C(=C2C(Cl)=C(Cl)C(=O)C(Cl)=C2Cl)C(Cl)=C1Cl
active: [1]; [7] 98% | [1]; [8] 99% | [1]; at 50.0 µM 99.5% | [2]; [7] 97% | [2]; [8] 100% | [2]; at 50.0 µM 99.6% | [3]; [7] 91% | [3]; [8] 99% | [3]; at 50.0 µM 99.5% | [4]; [7] 99% | [4]; [8] 99% | [4]; at 50.0 µM 99% | [5]; [7] 79% | [5]; [8] 98% | [5]; at 50.0 µM 99.5% | [6]; [7] 97% | [6]; [8] 99% | [6]; at 50.0 µM 99.4%

O=C(O)/C=C/C(=O)NNc1nc2ccccc2s1
active: [6]; at 50.0 µM 70.2%
inactive: [1]; [7] -4% | [1]; [8] -1% | [1]; at 50.0 µM 23.1% | [2]; [7] -9% | [2]; [8] 2% | [2]; at 50.0 µM -5.25% | [3]; [7] 0% | [3]; [8] -25% | [3]; at 50.0 µM 50.3% | [4]; [7] -25% | [4]; [8] 1% | [4]; at 50.0 µM 23.1% | [5]; [7] -31% | [5]; [8] -21% | [5]; at 50.0 µM -13.2% | [6]; [7] -7% | [6]; [8] 20%

CC[N](CC)[Ge]([CH2]C)[CH2]C.CC[N](CC)[Ge]([CH2]C)[CH2]C
active: [1]; [8] 98% | [2]; [8] 98% | [2]; at 50.0 µM 76.9% | [3]; [8] 99% | [4]; [8] 98% | [5]; [8] 99% | [5]; at 50.0 µM 75% | [6]; [8] 97% | [6]; at 50.0 µM 77.7%
inactive: [1]; [7] 34% | [1]; at 50.0 µM 57% | [2]; [7] 21% | [3]; [7] 56% | [3]; at 50.0 µM 56.4% | [4]; [7] 48% | [4]; at 50.0 µM 37.1% | [5]; [7] 59% | [6]; [7] 27%

Cc1c2cc[n+](C)cc2c(COC2OC(CO)C(O)C2O)c2c3ccccc3n(C)c12 (stereo not given)
inactive: [1]; [7] 23% | [1]; [8] 44% | [1]; at 50.0 µM 65% | [2]; [7] 10% | [2]; [8] 10% | [2]; at 50.0 µM 23.6% | [3]; [7] -12% | [3]; [8] 23% | [3]; at 50.0 µM 17.9% | [4]; [7] 19% | [4]; [8] 24% | [4]; at 50.0 µM 18.1% | [5]; [7] 12% | [5]; [8] 14% | [5]; at 50.0 µM 28.1% | [6]; [7] 13% | [6]; [8] 14% | [6]; at 50.0 µM 23.2%

COc1cccc2c1C(=O)c1c(O)c3c(c(O)c1C2=O)C[C@@](O)(C(O)CO)C[C@@H]3OC1CC(N(Cc2ccccc2)Cc2ccccc2)C(O)C(C)O1 (stereo not given in full)
active: [1]; [8] 98% | [1]; at 50.0 µM 86.8% | [2]; [8] 98% | [2]; at 50.0 µM 85.8% | [3]; [8] 98% | [4]; [8] 97% | [5]; [8] 98% | [6]; [8] 97% | [6]; at 50.0 µM 84%
inactive: [1]; [7] 45% | [2]; [7] 13% | [3]; [7] 29% | [3]; at 50.0 µM 65.6% | [4]; [7] 18% | [4]; at 50.0 µM 45.1% | [5]; [7] 20% | [5]; at 50.0 µM 62% | [6]; [7] 50%

CCCCCC(C)NCC(O)Cc1ccc(OCCCC)cc1 (stereo not given)
active: [1]; [8] 100% | [1]; at 50.0 µM 99.5% | [2]; [8] 99% | [2]; at 50.0 µM 99.3% | [3]; [8] 100% | [3]; at 50.0 µM 99.3% | [4]; [8] 100% | [4]; at 50.0 µM 98.9% | [5]; [8] 100% | [5]; at 50.0 µM 99.5% | [6]; [8] 100% | [6]; at 50.0 µM 99.7%
inactive: [1]; [7] 22% | [2]; [7] 29% | [3]; [7] 37% | [4]; [7] 34% | [5]; [7] 42% | [6]; [7] 20%

O=[N+]([O-])c1ccc(CSSCc2ccc([N+](=O)[O-])cc2)cc1
inactive: [1]; [7] 5% | [1]; [8] 18% | [1]; at 50.0 µM 18.5% | [2]; [7] 9% | [2]; [8] 39% | [2]; at 50.0 µM 16.7% | [3]; [7] 21% | [3]; [8] 49% | [3]; at 50.0 µM 41.5% | [4]; [7] -3% | [4]; [8] 36% | [4]; at 50.0 µM -18.2% | [5]; [7] 26% | [5]; [8] 66% | [6]; [7] 10% | [6]; [8] 49% | [6]; at 50.0 µM 28%
active: [5]; at 50.0 µM 72.5%

CCCC(C(=O)OCCN1CCCC1(C)C)C1CCCC1 (stereo not given)
inactive: [1]; [7] 17% | [1]; [8] 38% | [1]; at 50.0 µM 41% | [2]; [7] 10% | [2]; [8] 46% | [2]; at 50.0 µM 39% | [3]; [7] 24% | [3]; [8] 58% | [3]; at 50.0 µM 48% | [4]; [7] 29% | [4]; [8] 58% | [5]; [7] 45% | [5]; [8] 62% | [5]; at 50.0 µM 36.5% | [6]; [7] 36% | [6]; [8] 68% | [6]; at 50.0 µM 40%
active: [4]; at 50.0 µM 70.7%

C1C[OH+]CC[OH+]CCNCC[OH+]CC[OH+]CCN1.[Cl-].[Pt+4]
inactive: [1]; [7] 34% | [1]; [8] 34% | [2]; [7] 34% | [2]; [8] 34% | [3]; [7] 29% | [3]; [8] 29% | [4]; [7] 29% | [4]; [8] 29% | [5]; [7] 10% | [5]; [8] 10% | [6]; [7] 43% | [6]; [8] 43%
active: [1]; at 50.0 µM 86.8% | [2]; at 50.0 µM 87.4% | [3]; at 50.0 µM 84.8% | [4]; at 50.0 µM 87.1% | [5]; at 50.0 µM 86.2% | [6]; at 50.0 µM 84.2%
